Test results reported in PubChem BioAssay AID1159580 (chemical genetic matrix, 2015).
About 2,000 (36%) of roughly 5,500 compounds were called active. Inconclusive results (about 18%) are left out. No stated cut-off is given here; in the data, active means normalized growth mostly below about 0.91 (no sharp cut-off); inconclusive means no clear call, values can overlap the other calls; inactive means mostly above about 0.92. The list shows a part of the results.

Assay: chemical genetic growth profiling, strain panel (AID 1159580);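 further: tested at 20 µM; growth read once vehicle control cultures reached saturation at 30 °C; 1 = growth at the plate median or of vehicle wells; lower values mean less growth of the strain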
Settings: growth OD

Measured: normalized growth

COc1cc2c(c(OC)c1OC)-c1ccc(O)c(=O)cc1[C@@H](NC(C)=O)CC2
active: S. cerevisiae deletion strains, locus YDL035C, strain GPR1, active compounds read low 0.543 | S. cerevisiae deletion strains, locus YDL074C, strain BRE1, active compounds read low 0.515 | S. cerevisiae deletion strains, locus YDL101C, strain DUN1, active compounds read low 0.715 | S. cerevisiae deletion strains, locus YDL134C, strain PPH21, active compounds read low 0.87 | S. cerevisiae deletion strains, locus YDL185W, strain tfp1, active compounds read low 0.323 | S. cerevisiae deletion strains, locus YDR101C, strain arx1, active compounds read low 0.904 | S. cerevisiae deletion strains, locus YDR162C, strain NBP2, active compounds read low 0.382 | S. cerevisiae deletion strains, locus YEL061C, strain CIN8, active compounds read low 0.819 | S. cerevisiae deletion strains, locus YER167W, strain BCK2, active compounds read low 0.798 | S. cerevisiae deletion strains, locus YGL086W, strain mad1, active compounds read low 0.882 | S. cerevisiae deletion strains, locus YGL248W, strain PDE1, active compounds read low 0.744 | S. cerevisiae deletion strains, locus YGR078C, strain PAC10, active compounds read low 0.729 | S. cerevisiae deletion strains, locus YGR229C, strain SMI1, active compounds read low 0.247 | S. cerevisiae deletion strains, locus YHR030C, strain SLT2, active compounds read low 0.879 | S. cerevisiae deletion strains, locus YHR079C, strain IRE1 (second series), active compounds read low 0.851 | S. cerevisiae deletion strains, locus YHR129C, strain ARP1, active compounds read low 0.764 | S. cerevisiae deletion strains, locus YIL066C, strain RNR3, active compounds read low 0.543 | S. cerevisiae deletion strains, locus YIL073C, strain SPO22, active compounds read low 0.355 | S. cerevisiae deletion strains, locus YIL125W, strain kgd1, active compounds read low 0.881 | S. cerevisiae deletion strains, locus YJL095W, strain BCK1, active compounds read low 0.722 | S. cerevisiae deletion strains, locus YJL134W, strain LCB3, active compounds read low 0.913 | S. cerevisiae deletion strains, locus YJL187C, strain SWE1 (second series), active compounds read low 0.59 | S. cerevisiae deletion strains, locus YJR043C, strain POL32, active compounds read low 0.55 | S. cerevisiae deletion strains, locus YKL085W, strain MDH1 (second series), active compounds read low 0.91 | S. cerevisiae deletion strains, locus YKL085W, strain MDH1, active compounds read low 0.91 | S. cerevisiae deletion strains, locus YKL190W, strain CNB1, active compounds read low 0.593 | S. cerevisiae deletion strains, locus YKR001C, strain vps1, active compounds read low 0.889 | S. cerevisiae deletion strains, locus YLR039C, strain RIC1, active compounds read low 0.454 | S. cerevisiae deletion strains, locus YLR058C, strain SHM2, active compounds read low 0.691 | S. cerevisiae deletion strains, locus YLR268W, strain sec22, active compounds read low 0.852 | S. cerevisiae deletion strains, locus YLR330W, strain CHS5, active compounds read low 0.886 | S. cerevisiae deletion strains, locus YML016C, strain PPZ1, active compounds read low 0.829 | S. cerevisiae deletion strains, locus YMR307W, strain GAS1, active compounds read low 0.577 | S. cerevisiae deletion strains, locus YNL067W, strain RPL9B, active compounds read low 0.732 | S. cerevisiae deletion strains, locus YNL233W, strain BNI4, active compounds read low 0.81 | S. cerevisiae deletion strains, locus YNL271C, strain bni1, active compounds read low 0.843 | S. cerevisiae deletion strains, locus YNL298W, strain CLA4, active compounds read low 0.891 | S. cerevisiae deletion strains, locus YNL322C, strain KRE1, active compounds read low 0.639 | S. cerevisiae deletion strains, locus YOL006C, strain TOP1, active compounds read low 0.198 | S. cerevisiae deletion strains, locus YOR061W, strain CKA2, active compounds read low 0.753 | S. cerevisiae deletion strains, locus YOR069W, strain VPS5, active compounds read low 0.896 | S. cerevisiae deletion strains, locus YPL055C, strain LGE1, active compounds read low 0.436 | S. cerevisiae deletion strains, locus YPL241C, strain CIN2, active compounds read low 0.9 | S. cerevisiae deletion strains, strain wtn01, active compounds read low 0.881 | S. cerevisiae strains, strain wild type, active compounds read low 0.285
inactive: S. cerevisiae deletion strains, locus YBR021W, strain FUR4, active compounds read low 0.865 | S. cerevisiae deletion strains, locus YBR229C, strain ROT2, active compounds read low 0.962 | S. cerevisiae deletion strains, locus YCL029C, strain bik1, active compounds read low 0.982 | S. cerevisiae deletion strains, locus YDL192W, strain arf1, active compounds read low 0.978 | S. cerevisiae deletion strains, locus YDR318W, strain mcm21, active compounds read low 0.94 | S. cerevisiae deletion strains, locus YDR388W, active compounds read low 1 | S. cerevisiae deletion strains, locus YDR502C, strain sam2, active compounds read low 0.93 | S. cerevisiae deletion strains, locus YER110C, active compounds read low 1.03 | S. cerevisiae deletion strains, locus YER155C, strain BEM2, active compounds read low 0.98 | S. cerevisiae deletion strains, locus YGL078C, strain dbp3, active compounds read low 0.957 | S. cerevisiae deletion strains, locus YGR135W, strain pre9, active compounds read low 0.945 | S. cerevisiae deletion strains, locus YGR252W, strain gcn5, active compounds read low 0.879 | S. cerevisiae deletion strains, locus YHR094C, strain hxt1, active compounds read low 0.988 | S. cerevisiae deletion strains, locus YHR200W, strain rpn10, active compounds read low 0.977 | S. cerevisiae deletion strains, locus YIR030C, strain dcg1, active compounds read low 0.988 | S. cerevisiae deletion strains, locus YJL168C, strain set2, active compounds read low 1 | S. cerevisiae deletion strains, locus YKL009W, strain mrt4, active compounds read low 0.984 | S. cerevisiae deletion strains, locus YKL068W, active compounds read low 0.968 | S. cerevisiae deletion strains, locus YLR102C, strain apc9, active compounds read low 1.02 | S. cerevisiae deletion strains, locus YLR262C, strain YPT6, active compounds read low 0.72 | S. cerevisiae deletion strains, locus YLR342W, strain FKS1 (second series), active compounds read low 0.801 | S. cerevisiae deletion strains, locus YLR371W, strain rom2, active compounds read low 0.933 | S. cerevisiae deletion strains, locus YLR418C, strain cdc73, active compounds read low 0.841 | S. cerevisiae deletion strains, locus YML032C, strain rad52, active compounds read low 1 | S. cerevisiae deletion strains, locus YML124C, strain tub3, active compounds read low 1 | S. cerevisiae deletion strains, locus YMR078C, strain ctf18, active compounds read low 1.01 | S. cerevisiae deletion strains, locus YMR223W, strain ubp8, active compounds read low 0.938 | S. cerevisiae deletion strains, locus YNL250W, strain rad50, active compounds read low 0.968 | S. cerevisiae deletion strains, locus YNL307C, strain MCK1, active compounds read low 1.01 | S. cerevisiae deletion strains, locus YNR052C, strain pop2, active compounds read low 0.961 | S. cerevisiae deletion strains, locus YOL012C, strain htz1 0.984 | S. cerevisiae deletion strains, locus YOL147C, strain pex11, active compounds read low 1.01 | S. cerevisiae deletion strains, locus YOR136W, strain idh2, active compounds read low 0.988 | S. cerevisiae deletion strains, locus YOR144C, strain elg1, active compounds read low 0.97 | S. cerevisiae deletion strains, locus YOR184W, strain ser1, active compounds read low 1 | S. cerevisiae deletion strains, locus YOR316C, strain cot1, active compounds read low 1.02 | S. cerevisiae deletion strains, locus YPR119W, strain clb2, active compounds read low 1.03 | S. cerevisiae deletion strains, locus YPR141C, strain kar3, active compounds read low 0.997 | S. cerevisiae deletion strains, locus YPR163C, strain tif3, active compounds read low 1.01 | S. cerevisiae deletion strains, locus YPR167C, strain met16, active compounds read low 0.929
